The campaign covered roughly 310,000 compounds. About 2,200 (0.71%) showed an effect of 50% or more. The effect is printed as a negative number. The sample as a whole holds a higher share of strong results than the screen did.
Each compound was assayed against human ether-à-go-go-related gene (hERG) potassium channel (human, UniProt Q12809) (assay: primary screen, population patch clamp on CHO cells stably expressing hERG; higher = less effect of the substance).
Chain of human ether-à-go-go-related gene (hERG) potassium channel (Q12809 whole entry, looked up): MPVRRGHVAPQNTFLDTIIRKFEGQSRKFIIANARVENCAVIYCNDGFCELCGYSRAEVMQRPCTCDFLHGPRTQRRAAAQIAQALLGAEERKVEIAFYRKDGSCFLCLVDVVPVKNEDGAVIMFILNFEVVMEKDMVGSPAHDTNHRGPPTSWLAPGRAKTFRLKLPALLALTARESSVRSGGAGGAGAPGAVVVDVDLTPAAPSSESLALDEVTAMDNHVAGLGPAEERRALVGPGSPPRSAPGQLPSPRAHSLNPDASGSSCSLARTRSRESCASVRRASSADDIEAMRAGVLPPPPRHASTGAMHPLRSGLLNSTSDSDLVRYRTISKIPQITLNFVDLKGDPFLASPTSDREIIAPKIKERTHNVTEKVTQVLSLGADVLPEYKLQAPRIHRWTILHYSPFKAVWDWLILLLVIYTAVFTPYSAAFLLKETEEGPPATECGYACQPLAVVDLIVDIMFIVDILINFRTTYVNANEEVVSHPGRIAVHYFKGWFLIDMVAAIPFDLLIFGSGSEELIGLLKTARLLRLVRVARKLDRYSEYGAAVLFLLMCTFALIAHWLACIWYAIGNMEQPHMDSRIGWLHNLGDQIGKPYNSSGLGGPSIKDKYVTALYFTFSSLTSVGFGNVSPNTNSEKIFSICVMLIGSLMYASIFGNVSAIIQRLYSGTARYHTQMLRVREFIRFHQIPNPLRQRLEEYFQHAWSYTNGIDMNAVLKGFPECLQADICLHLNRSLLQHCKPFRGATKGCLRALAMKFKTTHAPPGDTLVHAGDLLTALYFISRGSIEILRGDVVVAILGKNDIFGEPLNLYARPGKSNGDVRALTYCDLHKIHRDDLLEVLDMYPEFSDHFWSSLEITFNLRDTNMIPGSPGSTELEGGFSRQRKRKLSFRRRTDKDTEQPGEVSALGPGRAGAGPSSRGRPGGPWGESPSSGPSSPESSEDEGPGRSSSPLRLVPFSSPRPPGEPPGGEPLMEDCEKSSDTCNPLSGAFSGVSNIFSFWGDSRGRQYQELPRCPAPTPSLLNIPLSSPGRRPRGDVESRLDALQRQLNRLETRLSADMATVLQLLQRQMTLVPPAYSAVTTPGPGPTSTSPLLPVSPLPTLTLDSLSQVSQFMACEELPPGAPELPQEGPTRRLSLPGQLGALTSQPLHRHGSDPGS

SMILES	hERG current change (%, negative = inhibition) at 1uM
Cc1ccc(C(OCC(O)CN2CCCCC2)c2ccccc2)cc1 (centres unmarked)	-68.6%
COc1nnc(-c2ccc(C)c(S(N)(=O)=O)c2)c2ccccc12	3.63%
COc1ccccc1C(=O)Nc1ccnn1C1CCN(CC2CC=CCC2)CC1 (centres unmarked)	-69.1%
Fc1ccccc1NC(=S)N1CCOCC1	12.2%
CC(=O)N/C(=N/c1nc(C)cc(C)n1)Nc1ccc(C)cc1C	4.11%
Cn1c(=O)[nH]c(=O)c2c1nc(N1CCN(Cc3ccccc3)CC1)n2CCCc1ccccc1	-22%
NC(=O)CSc1n[nH]c(=O)n1CCc1ccccc1	10.4%
O=C(N/N=C/c1cc([N+](=O)[O-])cc([N+](=O)[O-])c1O)C(O)(c1ccccc1)c1ccccc1	0.978%
OCC1(CC2CCCCO2)CCN(C/C=C/c2ccccc2)CC1 (centres unmarked)	-2.99%
Clc1cccc(OCc2nnc(-c3ccccc3Br)o2)c1	9.74%
COc1ccc(C(=O)NC(=S)NCc2ccco2)cc1	15%
Cc1ccc(OC(=O)c2ccc3nc(C)sc3c2)cc1	10%
O=c1cc(CN2CCN(Cc3ccccc3)CC2)c2cc(O)ccc2o1	-39.4%
CCCn1c(=N)n(CC(O)COc2cccc(C)c2)c2ccccc21.Cl (centres unmarked)	-60%
CCCCCn1c(=NC(C)=O)c(C#N)cc2c(=O)n3ccccc3nc21	0.0455%
COc1ccc(-n2c(SCC(=O)Nc3nccs3)nnc2-c2ccccc2)cc1	13.9%
O=C(Nc1nc2ccccc2n1CCN1CCCCC1)c1ccco1	-37.4%
c1coc(CNc2c3c(nc4ccccc24)CCC3)c1	-82%
CCOC(=O)C1(CCOc2ccccc2)CCN(Cc2ccc(NC(C)=O)cc2)CC1	-38.6%
OCCC1CN(Cc2cc(F)ccc2-n2cccn2)CCN1C1CCCC1 (centres unmarked)	3.09%
O=C(CN1CCCC1=O)NCCc1ccccc1	8.88%
COc1cc(Cl)c(C)cc1NC(=O)COc1ccccc1[N+](=O)[O-]	-2.79%
CN1C(=O)CC(N2CCN(c3ccc(Cl)c(Cl)c3)CC2)C1=O (centres unmarked)	1.54%
